Assay outcomes: PubChem BioAssay, several laboratories
An excerpt weighted towards active compounds, which were near 5% of everything screened.
AHR activator = human AHR activation | P35869 | AHR-responsive luciferase reporter cells, luminescence | activation, % at 5 µM | 2.5% of 320,000 active | AID 2796; in the data active means activation above about 47%
EBI2 block = antagonists of human EBI2 receptor; P32249; EBI2 beta-arrestin recruitment, luminescence, 7a,25-OHC stimulated; inhibition, % at 5 µM; 0.81% of 360,000 active; in the data active means inhibition above about 38%;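 further: enzyme fragment complementation signal reports receptor beta-arrestin coupling in cells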
Target sequence (P32249 whole entry, looked up, the tested form may be a part): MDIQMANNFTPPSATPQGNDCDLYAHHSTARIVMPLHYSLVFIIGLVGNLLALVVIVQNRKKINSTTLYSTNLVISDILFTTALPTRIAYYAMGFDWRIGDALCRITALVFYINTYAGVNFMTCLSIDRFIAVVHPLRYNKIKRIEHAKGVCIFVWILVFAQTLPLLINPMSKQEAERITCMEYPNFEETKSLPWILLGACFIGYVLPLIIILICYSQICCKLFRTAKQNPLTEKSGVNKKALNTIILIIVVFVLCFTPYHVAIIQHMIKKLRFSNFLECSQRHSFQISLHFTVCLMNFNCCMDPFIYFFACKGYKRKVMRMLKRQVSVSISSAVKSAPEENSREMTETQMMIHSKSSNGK
SENP7 inh = blocks the human protease SENP7; recombinant SENP7, Z-RLRGG-aminoluciferin luminescence, 40 min; inhibition, % at 5 µM; 1.5% of 330,000 active; AID 434973;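 active means inhibition above about 50% at the single test dose, limit read from the data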
SENP6 inh = blocks the human protease SENP6; 1.8% of 330,000 active; inhibition, % at 10 µM; Recombinant SENP6 catalytic domain, aminoluciferin luminescence;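 active means inhibition above about 50% at the single tested dose, limit read from the data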
SENP8 block-1 = inhibitors of human SENP8 protease; Q96LD8; AID 602440; 0.64% of 360,000 active; recombinant SENP8, Nedd8 substrate fluorescence; inhibition, % at 20 µM; in the data active means inhibition mostly above about 40%, no sharp cut-off; inactive means mostly below about 27%
Target sequence (Q96LD8 whole entry, looked up): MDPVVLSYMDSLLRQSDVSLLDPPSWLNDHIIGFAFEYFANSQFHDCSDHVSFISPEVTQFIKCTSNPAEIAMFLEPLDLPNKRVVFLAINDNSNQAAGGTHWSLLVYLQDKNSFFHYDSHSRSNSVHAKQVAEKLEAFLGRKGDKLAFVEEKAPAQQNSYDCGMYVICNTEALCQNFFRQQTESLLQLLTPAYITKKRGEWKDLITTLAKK
SENP8 block-2 = SENP8 protease inhibition | 1.2% of 330,000 active | purified SENP8, Z-RLRGG-aminoluciferin cleavage, luminescence | Q96LD8 | AID 2540 | inhibition, % at 10 µM; in the data active means inhibition above about 50%
Hits are given with their value; – = inactive; · = no result shown.

SMILES	AHR activator	EBI2 block	SENP7 inh	SENP6 inh	SENP8 block-1	SENP8 block-2
CCc1ccc(Nc2nnc(SCC(=O)NCCN3C(=O)CSC3=O)s2)cc1	–	–	–	52	–	–
O=C(CCN1C(=O)/C(=C/c2ccccc2F)SC1=S)NCCCn1ccnc1	–	–	–	–	–	–
CCc1ccc(N2C(=O)Cc3c2nc(N)c(C#N)c3N)cc1	52.1	–	–	–	–	–
CCOc1cc(/C=C/c2ccc3cccc([N+](=O)[O-])c3n2)ccc1O	–	–	–	–	–	–
CCCCCCC(=O)Nc1nc(C)c(-c2csc(Nc3ccccc3OC)n2)s1	69.5	–	–	–	–	–
N/C(=N\OC(=O)c1cccc(Br)c1)c1ccc(Br)cc1	–	–	–	–	–	–
O=C(NNC(=S)NC(=O)c1ccc(Br)cc1)c1cccc([N+](=O)[O-])c1	53	–	–	–	–	–
CSc1nsc(SC)c1C(=O)Nc1ccc(C)cc1	–	–	–	–	–	–
O=C1C(=O)c2c(ccc3ccccc23)-c2ccccc21	·	–	·	·	99	·
Cc1sc2ncnc(SCC(=O)NC(C)(C)C)c2c1C	–	–	–	–	–	–
COc1ccc([N+](=O)[O-])cc1NC(=O)c1ccc(Br)s1	51.9	–	–	–	–	–
Cc1nn(C(C)C(=O)NCCc2ccccc2)c(=O)c2cc3occc3n12 (stereo unspecified)	–	–	–	–	–	–
Cn1c(=O)n(CCc2ccccc2)c(=O)c2c1nc1n2CCCN1CCc1ccccc1	83	–	–	–	–	–
Cc1ccc([N+](=O)[O-])cc1NC(=O)c1ccc(-c2ccccc2)cc1	67.1	–	–	–	–	–
CCOc1ccc(CCNC(=O)c2cccc(S(=O)(=O)N3CCN(C(C)=O)CC3)c2)cc1OCC	–	–	–	–	–	–
O=C(Nc1ccc(F)cc1)c1cc(-c2ccccc2)no1	–	–	–	–	–	–
Cc1ccc(C(=O)Cn2c(C(=O)O)cc3ccccc32)cc1	59.2	–	–	–	–	–
Cc1nc2nc(-c3ccccc3)nn2c(C)c1C	–	–	–	–	–	–
COc1cc(Nc2nnc(C)s2)c(Cl)cc1Cl	71.2	–	–	–	–	–
O=C(Nc1ccc(OC(F)(F)F)cc1)c1ccc2ccccc2n1	47	–	–	–	–	–
O=C(Nc1nc2c(Cl)ccc(Cl)c2s1)C1CC1	–	–	–	–	–	–
CCCn1nc(NC(=O)CC(C)C)c2cc3cccc(C)c3nc21	–	–	–	–	–	–
COc1ccc(OC)c(Nc2cc(C)c3ccccc3n2)c1	49	–	–	–	–	–
N#Cc1cnn2c(C(F)(F)F)cc(-c3ccccc3)nc12	60	–	–	–	–	–
CC1(C)C2CCC1(C)C1(C2)NC(=O)c2ccccc2O1 (stereo unspecified)	–	–	–	–	–	–
SMILES	AHR activator	EBI2 block	SENP7 inh	SENP6 inh	SENP8 block-1	SENP8 block-2
O=C(Nc1ncc([N+](=O)[O-])s1)c1cccc([N+](=O)[O-])c1	–	–	100.7	96.1	–	97.3
CCCN1CN(c2ccccc2)C(=S)N(c2ccccc2)C1	–	–	–	–	–	–
CCOc1ccccc1N/C(=C(/C(Cl)=C(Cl)Cl)[N+](=O)[O-])n1cncn1	54	–	–	–	–	–
Cc1ccc(C(=O)OCC(=O)c2cc(C)n(CC3CCCO3)c2C)cc1 (stereo unspecified)	–	–	–	–	–	–
O=C(O/N=C/c1ccc2c(c1)OCO2)c1ccccc1Cl	–	·	80	86	·	84
C=CCN=c1scc(-c2ccc(F)cc2)n1/N=C/c1ccccn1	48	–	–	–	–	–
O=C(Cc1ccccc1F)NC1CCCN(Cc2ccc(Cl)cc2)C1 (stereo unspecified)	–	–	–	–	–	–
Cc1cccc(-c2noc(-c3ccc(Cl)cc3[N+](=O)[O-])n2)c1	–	–	–	–	–	–
O=C(NCCc1ccccc1)c1ccc(NC(=O)C2CCCCC2)cc1	·	–	·	·	–	·
Cn1c(N)c(C(=O)COC(=O)[C@H](Cc2ccccc2)N2C(=O)c3ccccc3C2=O)c(=O)n(C)c1=O	57.6	–	–	–	–	–
O=C(N/C(=C\c1cccnc1)c1nc2ccccc2[nH]1)c1cccc(Br)c1	–	–	–	–	–	–
CSC(=S)NN=C(C)c1cccc(C)n1	·	–	·	·	–	·
O=C(Cc1nc2ccccc2[nH]1)c1ccc(Cl)cc1	–	–	–	–	–	–
CCOC(=O)c1cnc(-c2ccccc2)nc1N1CCOCC1	48	–	–	–	–	–
CCOC(=O)Cc1csc(NS(=O)(=O)c2ccc(SC)cc2)n1	–	–	–	–	–	–
COCCCn1c(SCc2cccc(C(F)(F)F)c2)nc2cc(OC)c(OC)cc2c1=N	–	57	–	–	–	–
Cc1noc(C)c1COc1cccc(C(=O)OC(C)C(=O)Nc2c(C)n(C)n(-c3ccccc3)c2=O)c1 (stereo unspecified)	–	–	–	–	–	–
CC(C)(C)c1ccc(N2C(=O)Cc3c2nc(N)c(C#N)c3N)cc1	75.5	–	–	–	–	–
COc1ccc(-c2cc(C(=O)NC3=NCCS3)c3ccccc3n2)cc1OC	67	–	–	–	–	–
CN(C)c1ccc(NC(=O)Nc2csc3ccccc23)cc1	72.2	–	–	–	–	–
O=C(NC1=NCCS1)c1cc(-c2ccc(-c3ccccc3)cc2)nc2ccccc12	–	–	–	–	–	–
CCOC(=O)c1cnc(SCC(=O)c2ccc(C)cc2)nc1N	–	–	–	–	–	–
Cc1c(F)cccc1NS(=O)(=O)c1ccc(OCCNS(C)(=O)=O)cc1	–	–	–	–	–	–
Cc1nc2scc(-c3cccs3)c2c(=O)[nH]1	–	–	–	–	–	–
O=C1C(c2ccccc2)=NCCN1C(c1ccc(F)cc1)c1nc2ccccc2[nH]1 (stereo unspecified)	·	–	·	·	–	·
SMILES	AHR activator	EBI2 block	SENP7 inh	SENP6 inh	SENP8 block-1	SENP8 block-2
CC1CN(CC(=O)NCc2ccc(F)cc2)CC(C)O1 (stereo unspecified)	–	–	–	–	–	–
Cc1ccc(-c2ccc(/C=C(\C#N)C(N)=S)n2C)cc1	78.7	–	–	–	–	–
Cc1occc1C(=O)N/N=C/c1cccnc1	–	–	–	–	–	–
CC(C)(O)C#Cc1cccc(-c2nc(C(=O)NCCCN3CCOCC3)cc3c2[C@H](CCO)N(S(=O)C(C)(C)C)C3)c1 (stereo partly specified)	·	–	·	·	–	·
CCN(CC)c1ccc(C2NC(=O)c3ccccc3N2)cc1 (stereo unspecified)	·	–	·	·	–	·
CN(C)c1cc(-c2ccc(Cl)cc2)oc(=O)c1Cl	56.2	–	–	–	–	–
CN1CCN(c2ccc(NC(=O)c3ccc(Br)o3)cc2)CC1	–	–	–	57	–	–
